Experimental data reported in PubChem BioAssay.
The source made the active and inactive calls.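 The calls were made as follows, unless noted: active = inhibition at or above 50% at 10 µM; inactive = inhibition below 50%.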

Experiments:
[1] = inhibitors of TNFa-induced NFkB p65 translocation, primary screen, imaging, HUVEC, MLSMR starter and 10KST1 sets (AID 438;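 active = inhibition above 20% together with a positive visual image hit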;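 also: compound added about 3h40 before a 20 min TNFalpha stimulation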;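 as to inhibition: signal is the nuclear over cytoplasmic p65 intensity ratio per well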); settings: HUVEC TNFa-induced p65 nuclear translocation; cell count: measured here: nuclei count (cytotoxicity indicator), at 2.08 µM; inhibition: at 2 µM, stronger effect = higher value, 0% TNFa-plus-vehicle, 100% no-TNFa wells
[2] = reduction of polyQ htt aggregates in cells – imaging, exon1htt(103Q)mCFP cells, high-content imaging, primary screen (AID 483;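 active = visual image review flags a hit and inhibition of aggregation exceeds 20%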;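 also: compound exposure lasted 3 days before fixation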;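 as to nuclei count: percent of the per-plate median nuclei count of sample wells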); settings: exon1htt(103Q)mCFP cell line, aggregate imaging, at 2 µM; inhibition of aggregation: stronger effect = higher value; nuclei count: measured here: cell count, toxicity
[3] = endothelial E-selectin expression blockers – imaging, HUVEC, immunofluorescence, MLSMR starter and 10KST1 sets, primary screen (AID 487;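 active = visually confirmed hit in the image check and inhibition above 20%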;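 as to inhibition: signal is fraction of cell area covered by stained E-selectin grains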;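 as to nuclei count: 100% = median nuclei count of all wells on the same plate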); settings: HUVEC TNFalpha-induced E-selectin immunofluorescence imaging, at 2 µM; inhibition: stronger effect = higher value; nuclei count: measured here: cell number, toxicity
[4] = molecular target: Voltage-gated potassium channel subunit beta-2 (Rattus norvegicus) (UniProt P62483); assay: inhibitors of rat Kvbeta2 reductase activity – biochemical, NADPH fluorescence, primary screen (AID 622;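 active = fluorescence slope higher than the sample average by over 3 SD, cut at about -0.22 in these data, passing the limit was not always enough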;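 also: slope of raw intensity against log time taken from 70 to 1610 s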); settings: recombinant KvBeta, 4-cyanobenzaldehyde reduction, at 10 µM, stronger effect = higher value
Sequence of Voltage-gated potassium channel subunit beta-2 (Rattus norvegicus) (P62483 whole entry, looked up): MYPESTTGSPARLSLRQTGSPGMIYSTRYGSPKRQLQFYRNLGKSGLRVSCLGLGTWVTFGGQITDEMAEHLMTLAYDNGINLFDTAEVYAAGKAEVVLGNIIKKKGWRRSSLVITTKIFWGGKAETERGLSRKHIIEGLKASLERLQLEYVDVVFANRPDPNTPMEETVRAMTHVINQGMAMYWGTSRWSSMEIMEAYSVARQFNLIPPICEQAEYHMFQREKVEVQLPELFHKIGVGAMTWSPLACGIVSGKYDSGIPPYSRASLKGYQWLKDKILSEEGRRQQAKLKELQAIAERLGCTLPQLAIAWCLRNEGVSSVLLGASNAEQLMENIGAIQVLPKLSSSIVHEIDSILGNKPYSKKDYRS

[5] = molecular target: Voltage-gated potassium channel subunit beta-2 (Rattus norvegicus) (UniProt P62483); assay: enhancers of rat Kvbeta2 NADPH turnover – biochemical, NADPH fluorescence, primary screen (AID 623;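 active = NADPH fluorescence slope more negative than the mean of all samples by about 3 SD, 99.7% confidence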;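 also: fluorescence intensity change per second fitted from 20 to 320 s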); settings: Recombinant KvBeta, NADPH fluorescence decrease slope, 10 min; at 10 µM; stronger effect = lower value
[6] = molecular target: Alpha-2C adrenergic receptor (Homo sapiens) (UniProt P18825); assay: compounds altering alpha2C-coupled GIRK flux – cell-based, HEK293 alpha2C/GIRK1/2, thallium flux, primary screen (AID 624;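 active = fluorescence slope after compound addition differing from the mean of all screened samples at 99.7% confidence, in either direction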;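 also: slope of fluorescence ratio to pre-addition baseline per second over 15 to 24 s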); settings: thallium flux BTC fluorescence, at 10 µM, actives lie on both sides
Sequence of Alpha-2C adrenergic receptor (Homo sapiens) (P18825 whole entry, looked up): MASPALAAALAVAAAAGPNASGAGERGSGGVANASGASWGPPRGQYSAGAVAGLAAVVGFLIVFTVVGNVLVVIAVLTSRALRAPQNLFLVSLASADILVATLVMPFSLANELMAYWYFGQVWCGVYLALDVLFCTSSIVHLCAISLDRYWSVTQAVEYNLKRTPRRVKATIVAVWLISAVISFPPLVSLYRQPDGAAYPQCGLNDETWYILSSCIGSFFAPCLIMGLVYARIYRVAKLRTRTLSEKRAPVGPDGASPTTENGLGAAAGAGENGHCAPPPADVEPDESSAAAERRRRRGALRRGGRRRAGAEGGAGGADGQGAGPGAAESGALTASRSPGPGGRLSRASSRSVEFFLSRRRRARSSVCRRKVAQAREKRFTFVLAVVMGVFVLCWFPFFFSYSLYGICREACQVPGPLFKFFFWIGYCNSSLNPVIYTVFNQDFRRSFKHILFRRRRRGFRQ

[7] = blockers of RIG-like receptor reporter activation – cell-based, Sendai virus stimulus, luciferase, 10K MLSCN set, TLR/RLR signaling modifier project, primary screen (AID 602276); settings: HEK293 RL24 IRF3 luciferase reporter, at 10 µM, stronger effect = higher value;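 also: firefly luciferase from ISG56 promoter only with Renilla not read in this screen; 0% = Sendai virus plus DMSO and 100% = medium plus DMSO without virus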
[8] = TLR3 IRF3 reporter activation blockers – cell-based, poly I:C stimulus, luciferase, 10K MLSCN set, primary screen (AID 602277;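 active = inhibition of the reporter signal at or above 50%; inactive = inhibition below 50%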); settings: HEK293-TLR3 RL24 IRF3 luciferase reporter, at 10 µM, stronger effect = higher value

| Compound | cell count [1] | inhibition [1] | inhibition of aggregation [2] | nuclei count [2] [%] | inhibition [3] | nuclei count [3] [%] | fluorescence slope [4] | NADPH fluorescence slope [5] | slope [6] | inhibition [7] | inhibition [8] |
| --- | --- | --- | --- | --- | --- | --- | --- | --- | --- | --- | --- |
| O=C(Nc1ccc(N2CCCCC2)cc1)c1ccc(F)cc1 | 420 | 0.3% (inactive) | -17.8% (inactive) | 111 | -134% (inactive) | 122 | -0.401 (inactive) | -0.000159 (inactive) | 0.00518 (inactive) | -44.9% (inactive) | -140% (inactive) |
| c1ccc2c(c1)CNC1(CCCCC1)C2 | 362 | -3.4% (inactive) | 13% (inactive) | 114 | -2.1% (inactive) | 103 | -0.552 (inactive) | 2.5e-05 (inactive) | 0.00453 (inactive) | 13.3% (inactive) | 14.2% (inactive) |
| CCOc1cc(C2C3=C(CCCC3=O)N(C)C3=C2C(=O)CCC3)cc(Cl)c1O | 413 | 12.5% (inactive) | -3.2% (inactive) | 94.1 | -17.1% (inactive) | 112 | -0.43 (inactive) | 5.6e-06 (inactive) | 0.00638 (inactive) | 4.36% (inactive) | 26.6% (inactive) |
| CS(=O)(=O)N(CC(=O)NCCSCc1cccc(Cl)c1)c1ccc2c(c1)OCO2 | 233 | -4.5% (inactive) | 35.8% (active) | 96.5 | 32.5% (inactive) | 71.4 | -0.528 (inactive) | -5.8e-05 (inactive) | 0.00685 (inactive) | -12% (inactive) | 1.85% (inactive) |
| COC(=O)c1cc(-c2c(C)oc3cc(O)ccc3c2=O)c(C)o1 | 609 | -2.2% (inactive) | -24% (inactive) | 114 | -117% (inactive) | 167 | -0.129 (active) | 2.7e-05 (inactive) | 0.0074 (inactive) | 4.96% (inactive) | 1.06% (inactive) |
| c1coc(-c2nnc(NC3=NCCC3)o2)c1 | 527 | -5.3% (inactive) | 6.6% (inactive) | 98.8 | -80.8% (inactive) | 162 | -0.526 (inactive) | 2.5e-05 (inactive) | 0.0054 (inactive) | -15.4% (inactive) | -42.4% (inactive) |
| O=C(CN1C(=O)CCSc2ccccc21)Nc1ccccc1 | 854 | -4.1% (inactive) | -19.8% (inactive) | 105 | -140% (inactive) | 113 | -0.447 (inactive) | -0.000395 (inactive) | 0.00731 (inactive) | -3.3% (inactive) | 7.46% (inactive) |
| COc1ccc(C)cc1-n1nnnc1SCC(=O)Nc1cc(C)on1 | 452 | 2.5% (inactive) | -18% (inactive) | 96.7 | -330% (inactive) | 150 | -0.6 (inactive) | -3.5e-05 (inactive) | 0.00592 (inactive) | 2.92% (inactive) | 12.5% (inactive) |
| O=C(CN(c1ccc(F)cc1)S(=O)(=O)c1ccc2c(c1)OCCO2)Nc1ccc2c(c1)OCO2 | 795 | -6.1% (inactive) | -28.9% (inactive) | 105 | -49.1% (inactive) | 114 | -0.485 (inactive) | -3.3e-05 (inactive) | 0.00328 (inactive) | 16.4% (inactive) | 16.1% (inactive) |
| O=C(CCN1C(=O)C2C3C=CC(C3)C2C1=O)N1CCN(c2ccccc2Cl)CC1 (centres undefined) | 776 | -18.1% (inactive) | -5% (inactive) | 123 | 2.5% (inactive) | 107 | -0.399 (inactive) | -4.7e-05 (inactive) | 0.00465 (inactive) | 10.7% (inactive) | 11.9% (inactive) |
| O=C(COc1ccccc1)NCC(c1cccs1)N1CCOCC1 (centres undefined) | 412 | 9% (inactive) | 2% (inactive) | 101 | -82.3% (inactive) | 112 | -0.453 (inactive) | 0.000103 (inactive) | 0.00649 (inactive) | -14.3% (inactive) | -11.6% (inactive) |
| CCOC(=O)c1cc2c(=O)n3ccccc3nc2n(Cc2ccccc2)c1=N | 913 | 11.3% (inactive) | 19.9% (inactive) | 102 | -109% (inactive) | 117 | -0.364 (inactive) | -2.8e-05 (inactive) | 0.00332 (inactive) | 6.32% (inactive) | 33.2% (inactive) |
| COc1cc2c(cc1OC)CN(CC(=O)Nc1cccc(C)c1)CC2 | 384 | 3.5% (inactive) | -6.2% (inactive) | 98.6 | -74.2% (inactive) | 102 | -0.495 (inactive) | -1.8e-05 (inactive) | 0.00456 (inactive) | 7.7% (inactive) | 9.94% (inactive) |
| COc1ccc(OC)c2[nH]c(=O)c(CCNC(=O)C(C)C)cc12 | 629 | -21.1% (inactive) | 7.9% (inactive) | 79.4 | -27.3% (inactive) | 112 | -0.56 (inactive) | -1.8e-05 (inactive) | 0.00598 (inactive) | -3.11% (inactive) | 9.79% (inactive) |
